Laboratory results as given in paper PMC10338342.

Key:
[1] = biological target: Protein max (UniProt P61244); assay: cross-link between two proteins; cross-linking mass spectrometry; other
[2] = biological target: Histone H3.1 (UniProt P68431); assay: cross-link between two proteins; cross-linking mass spectrometry
[3] = biological target: Histone H4 (UniProt P62805); assay: as above
[4] = biological target: Histone H2B type 1-J (UniProt P06899); assay: as above

Myc proto-oncogene protein, P01106, sequence (P01106 whole entry): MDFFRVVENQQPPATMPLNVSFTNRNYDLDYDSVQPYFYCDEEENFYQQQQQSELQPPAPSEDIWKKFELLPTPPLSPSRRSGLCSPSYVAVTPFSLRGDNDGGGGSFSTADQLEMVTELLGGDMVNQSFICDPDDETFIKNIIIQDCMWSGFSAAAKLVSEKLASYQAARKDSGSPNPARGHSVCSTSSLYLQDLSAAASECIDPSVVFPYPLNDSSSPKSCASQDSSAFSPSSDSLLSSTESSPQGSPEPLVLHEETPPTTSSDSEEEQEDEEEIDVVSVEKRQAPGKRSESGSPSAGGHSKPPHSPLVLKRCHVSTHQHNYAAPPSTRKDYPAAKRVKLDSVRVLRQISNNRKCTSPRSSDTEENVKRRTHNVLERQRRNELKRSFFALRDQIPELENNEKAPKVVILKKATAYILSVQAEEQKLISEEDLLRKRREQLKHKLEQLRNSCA
Protein max, sequence (P61244 whole entry): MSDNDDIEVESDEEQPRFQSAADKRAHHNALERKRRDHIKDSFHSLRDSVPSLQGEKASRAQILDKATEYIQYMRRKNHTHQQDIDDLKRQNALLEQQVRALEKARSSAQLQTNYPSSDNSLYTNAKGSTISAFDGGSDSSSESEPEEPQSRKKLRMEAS

Substance | listed as a hit [1] | listed as a hit [2] | listed as a hit [3] | listed as a hit [4]
Myc proto-oncogene protein, P01106 | yes | – | – | –
Histone H2B type 1-J, P06899 | – | yes | yes | –
Histone H2A type 1-B/E, P04908 | – | yes | yes | yes
